PL synth Enamine: phospholipid synthesis inhibitors, CHO cells, primary screen, ZR-82 cells, Enamine library, screen 3. ZR-82 CHO cells, pyrene fatty acid UV survival, CellTiter Blue; peroxisome-deficient CHO-K1 mutant line; plus DGAT-1, DGAT-2 and ACAT inhibitors. calls only at 10 µM. actives 0.4% (n = 20,000). AID 1347385, 2020;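 active = cell survival signal 2 SD away from solvent-only control wells, confirmed on one or two retests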;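 also: 3 h compound exposure then viability read about one day after UV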
The depositor's hits bear a star; i = inactive; + = active, no number. This excerpt belongs to a sample that is enriched for hits.

SMILES	PL synth Enamine
CCOC(=O)c1c(N=CN(C)C)sc(C(=O)OC)c1C	i
Cc1cc(-c2csc(N3CCN(C)CC3)n2)c(C)n1Cc1ccco1	i
CCOP(=O)(OCC)C(C)(C)NC(=S)Nc1ccccc1	i
O=C1NC2(Oc3ccc(Br)cc3C3CC(c4ccccc4)=NN32)/C(=C/c2ccccc2)S1 (stereo unspecified)	+
c1ccc2[nH]c(Cc3nc4ccccc4[nH]3)nc2c1	i
CCOC(=O)c1sc(N=Nc2c(O)[nH]c(=S)[nH]c2=O)c(C(=O)OCC)c1C	i
O=S1(=O)CCN2C(c3ccc(Cl)c(Cl)c3)=CSC2=N1	i
CC(=O)c1c(C)[nH]c(C(=O)CN2CC(C)CC(C)C2)c1C (stereo unspecified)	i
Fc1ccc(/C=N/Nc2nncc3ccccc23)cc1F	i
c1ccc2cc(OCc3nc4ccccc4s3)ccc2c1	+
C(=N\N(c1ccccc1)c1ccccc1)/c1cn(-c2ccccc2)nc1-c1cc2ccccc2o1	i
O=C(NC1CCCCC1)N1N=C2/C(=C/c3ccc(Cl)cc3)CCCC2C1c1ccc(Cl)cc1 (stereo unspecified)	i
O=S1(=O)CC/C(=N/Nc2nc3ccccc3s2)c2cc(F)ccc21	+
Cc1sc2ncnc(NCC(C)O)c2c1C (stereo unspecified)	i
Cc1sc2nc(-c3cccs3)nc(NC3CCCC3)c2c1C	i
O=[N+]([O-])c1ccc(N/N=C2\CCc3ccccc32)cc1	+
Cc1[nH]c2ccccc2c1N=Nc1ccccc1F	i
FC(F)Sc1nc(-c2ccccc2)c(-c2ccccc2)n1C(F)F	i
O=C(CSc1nc2sc3c(c2c(=O)n1CC1CCCO1)CCC3)NNC(=O)c1ccco1 (stereo unspecified)	i
CN=c1scc(-c2ccc(Br)cc2)n1/N=C/c1ccc(Cl)cc1	i
Oc1c(N=Nc2ccc3c(c2)OCO3)sc2ccccc12	i
O=C(OCC1C(COC(=O)c2ccc(Br)o2)C1(Cl)Cl)c1ccc(Br)o1 (stereo unspecified)	i
Cc1[nH]c2ccccc2c1N=Nc1c(C)n(C)n(-c2ccccc2)c1=O	i
C(=C\c1cn(-c2ccccc2)nc1-c1cc2ccccc2o1)/c1nc2ccccc2s1	+
c1ccc(C2CNC(c3ccc4c(c3)OCO4)c3[nH]c4ccccc4c32)cc1 (stereo unspecified)	i
SMILES	PL synth Enamine
C(=N\n1c(-c2ccco2)csc1=NCCc1ccccc1)/c1ccco1	i
CCCn1c(O)c(C=NCC2CCCCC2)c(=O)[nH]c1=S	i
CC(C)NC(=S)NN=C1CCC(C(C)(C)C)CC1 (stereo unspecified)	i
CN(C)S(=O)(=O)N1CCN(c2ccc([N+](=O)[O-])c(NC3CC3)c2)CC1	i
COc1cc2nc(CSc3nnnn3C)[nH]c(=O)c2cc1OC	i
CC(C)NC(=S)N/N=C1\CCCCC1C1CCCCC1 (stereo unspecified)	+
CN=c1scc(-c2ccc(OC(F)F)cc2)n1/N=C/c1cc(OC)c(O)c(OC)c1	i
CC1C/C(=N\NC(=O)C(N)=O)CC(C)(C)C1 (stereo unspecified)	i
C=CCn1c(C)cc(C(=O)Cn2cc([N+](=O)[O-])ccc2=O)c1C	i
c1ccc(N/N=C2\CCCc3ccccc32)nc1	i
FC(F)Sc1ccc(NC(=S)NC2CCC(NC(=S)Nc3ccc(SC(F)F)cc3)CC2)cc1 (stereo unspecified)	i
O=S1(=O)CCC(Nc2ncnc3sc4c(c23)CCCC4)C1 (stereo unspecified)	i
C(=C(c1nc2ccccc2s1)c1nc2ccccc2s1)c1ccc(-c2ccccc2)cc1	i
FC(F)n1c(-c2ccccc2)c(-c2ccccc2)n(C(F)F)c1=S	+
CCCNC(=O)CN(C)CC(=O)c1c(N)n(CCC)c(=O)n(C)c1=O	i
S=C(NNc1ccnc2cc(Cl)ccc12)Nc1ccc(Cl)cc1Cl	+
O=C(OCC1CC1(Cl)Cl)c1sc2ccccc2c1Cl (stereo unspecified)	i
O=C1Nc2ccc(Br)cc2C1(O)C(F)(F)F (stereo unspecified)	i
c1ccc(C2=NN3C(C2)c2ccccc2OC32CCCC2)cc1 (stereo unspecified)	i
Cc1ccc(C2=Nn3c(Cc4ccc(Br)cc4)nnc3SC2c2ccc(C)cc2)cc1 (stereo unspecified)	i
C(C12CC3CC(CC(C3)C1)C2)=P(c1ccccc1)(c1ccccc1)c1ccccc1	i
O=c1c2cc([N+](=O)[O-])ccc2oc2ccc([N+](=O)[O-])cc12	i
CN=c1scc(-c2ccc(OC(F)F)cc2)n1/N=C(\C)c1ccc(O)cc1O	+
CN(C)c1ccc(N=Nc2ccccc2Cl)cc1	+
c1ccc2sc(NN=C3CCCCCC3)nc2c1	i
SMILES	PL synth Enamine
O=C(O)CCN1CC2([N+](=O)[O-])C=C(C(=O)O)CC([N+](=O)[O-])(C1)C2 (stereo unspecified)	i
Cc1nc(Nc2cc(F)ccc2F)c2c3c(sc2n1)CCC3	i
CN1/C(=C\C=Nc2ccccc2I)C(C)(C)c2ccccc21	i
CCOC(=O)c1[nH]c(COC(=O)c2ccc(C)s2)c(C(=O)OCC)c1C	i
Cc1nn(-c2ccccc2)c(N)c1N=Nc1ccc2ccccc2c1	i
ClC1(Cl)CC1CNc1ncnc2sccc12 (stereo unspecified)	+
c1ccc2oc(CSc3nc4ccccc4o3)nc2c1	i
CC(C)CN(C1CCS(=O)(=O)C1)S(=O)(=O)c1cn(C)c(=O)n(C)c1=O (stereo unspecified)	i
O=C(OCc1cc(=O)oc2ccc3ccccc3c12)c1ccc2ccccc2n1	i
Cn1ccsc1=NC(=O)c1ccc(Br)o1	i
CC(C)NC(=O)NC(=O)CSc1nnc(C2CC2)n1C1CC1	i
C=CCN1C(=O)/C(=N\N=C\c2c[nH]c3ccccc23)c2ccccc21	+
Nc1nc(-c2ccccc2)c(N=Nc2ccc3c(c2)OCO3)s1	+
Fc1ccc(NC(=S)NC2CCC(NC(=S)Nc3ccc(F)cc3)CC2)cc1 (stereo unspecified)	i
Brc1ccccc1-c1nnc(CSc2nnnn2C2CC2)o1	i
Clc1cccc(Cl)c1/C=C/c1nc2c(ccc3ccccc32)s1	i
C=CCn1c(SCCO)nc2sc3c(c2c1=O)CCCC3	i
S=C(NN=C1C2CC3CC(C2)CC1C3)Nc1ccc(Cl)c(Cl)c1	i
C/C(=N\Nc1ncnc2sc(C)c(C)c12)c1ccc(Cl)s1	+
Oc1ccc2ccccc2c1N=Nc1ccc2c(c1)OCCO2	+
Cc1nc(SCC(=O)N(C)C)c2c(C)c(C)sc2n1	i
c1ccc(-c2[nH]c3c(ccc4ccccc43)c2-c2ccccc2)cc1	i
Cc1noc(C)c1CCC(=O)N1CCN(CC2CCCO2)CC1 (stereo unspecified)	i
